# According to publication PMC8384837, “Expanding the binding specificity for RNA recognition by a PUF domain”:
# Substitutions are numbered along the chain they refer to.
# Assays:
# Assay in all cases: yeast three-hybrid, YBZ-1, SC-Leu-His + 0.5 mM 3-AT, 4 days
# Details in all cases: tags: N-Gal4 AD-HA kept; label: inside an RPR1-promoter hybrid RNA with tandem MS2 sites; ssRNA
# PUM1 PUF domain R1-RSS = PUM1 PUF domain R1-RSS (Homo sapiens, UniProt Q14671 828-1176, S863R;R864S;Q867S)
# In short: (§1)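 A centromeric plasmid in strain YBZ-1 co-expressed Pumilio-1 PUF domain libraries, randomized at the three base-contacting residues of each repeat, with matching RNA elements; the strain carries a LexA–MS2 coat fusion and a HIS3 reporter. After four days on SC-Leu (input) or SC-Leu-His + 0.5 mM 3-AT (selection), the repeat regions were PCR-amplified and Illumina-sequenced. The interaction score is the log change in variant frequency from input to selection, using log2 and a pseudocount of 1 where absent.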
# PUM1 PUF domain R3-RPW = PUM1 PUF domain R3-RPW (Homo sapiens, UniProt Q14671 828-1176, C935R;R936P;Q939W)
# In short: as §1
# PUM1 PUF domain R3-LRV = PUM1 PUF domain R3-LRV (Homo sapiens, UniProt Q14671 828-1176, C935L;Q939V)
# In short: as §1
# PUM1 PUF domain R3-NPG = PUM1 PUF domain R3-NPG (Homo sapiens, UniProt Q14671 828-1176, C935N;R936P;Q939G)
# In short: as §1
# PUM1 PUF domain R3-LFR = PUM1 PUF domain R3-LFR (Homo sapiens, UniProt Q14671 828-1176, C935L;R936F;Q939R)
# In short: as §1
# PUM1 PUF domain R2-CWP = PUM1 PUF domain R2-CWP (Homo sapiens, UniProt Q14671 828-1176, N899C;Y900W;Q903P)
# PUM1 PUF domain R2-CWP, sequence (Q14671 828-1176 N899C/Y900W/Q903P): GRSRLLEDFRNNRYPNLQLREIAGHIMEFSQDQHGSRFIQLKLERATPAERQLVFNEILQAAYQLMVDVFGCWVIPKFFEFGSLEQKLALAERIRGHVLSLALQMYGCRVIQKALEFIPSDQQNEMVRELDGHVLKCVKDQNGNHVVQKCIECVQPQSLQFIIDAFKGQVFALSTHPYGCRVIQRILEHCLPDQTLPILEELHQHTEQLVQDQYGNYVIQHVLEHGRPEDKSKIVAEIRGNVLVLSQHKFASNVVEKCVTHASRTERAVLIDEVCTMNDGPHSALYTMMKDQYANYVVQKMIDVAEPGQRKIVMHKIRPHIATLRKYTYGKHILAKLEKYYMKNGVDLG
# In short: as §1
# PUM1 PUF domain R8-RHA = PUM1 PUF domain R8-RHA (Homo sapiens, UniProt Q14671 828-1176, N1122R;Y1123H;Q1126A)
# In short: as §1
# PUM1 PUF domain R8-PWN = PUM1 PUF domain R8-PWN (Homo sapiens, UniProt Q14671 828-1176, N1122P;Y1123W;Q1126N)
# In short: as §1
# PUM1 PUF domain R3-FRD = PUM1 PUF domain R3-FRD (Homo sapiens, UniProt Q14671 828-1176, C935F;Q939D)
# In short: as §1
# PUM1 PUF domain R4-SRT = PUM1 PUF domain R4-SRT (Homo sapiens, UniProt Q14671 828-1176, N971S;H972R;Q975T)
# PUM1 PUF domain R4-SRT, sequence (Q14671 828-1176 N971S/H972R/Q975T): as the sequence (Q14671 828-1176 N899C/Y900W/Q903P) above, with C72N, W73Y, P76Q, N144S, H145R, Q148T counted along it
# In short: as §1
# PUM1 PUF domain R5-PFP = PUM1 PUF domain R5-PFP (Homo sapiens, UniProt Q14671 828-1176, C1007P;R1008F;Q1011P)
# In short: as §1
# PUM1 PUF domain R5-TRL = PUM1 PUF domain R5-TRL (Homo sapiens, UniProt Q14671 828-1176, C1007T;Q1011L)
# In short: as §1
# PUM1 PUF domain R3-PYL = PUM1 PUF domain R3-PYL (Homo sapiens, UniProt Q14671 828-1176, C935P;R936Y;Q939L)
# In short: as §1
# PUM1 PUF domain R4-GMG = PUM1 PUF domain R4-GMG (Homo sapiens, UniProt Q14671 828-1176, N971G;H972M;Q975G)
# In short: as §1
# PUM1 PUF domain R6-THR = biological target: T1, PUM1 PUF domain R6-THR (Homo sapiens, UniProt Q14671 828-1176, N1043T;Y1044H;Q1047R)
# T1 sequence: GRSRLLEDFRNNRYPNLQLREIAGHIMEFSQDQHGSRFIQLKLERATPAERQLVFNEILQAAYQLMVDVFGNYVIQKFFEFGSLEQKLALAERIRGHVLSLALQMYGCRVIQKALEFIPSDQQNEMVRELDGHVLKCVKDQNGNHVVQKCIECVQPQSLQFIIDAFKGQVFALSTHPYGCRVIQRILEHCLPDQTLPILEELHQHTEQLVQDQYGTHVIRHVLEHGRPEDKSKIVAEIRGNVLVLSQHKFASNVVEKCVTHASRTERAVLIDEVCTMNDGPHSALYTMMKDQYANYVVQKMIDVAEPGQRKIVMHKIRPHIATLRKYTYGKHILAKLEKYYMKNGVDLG
# In short: as §1
# PUM1 PUF domain R5-KRI = PUM1 PUF domain R5-KRI (Homo sapiens, UniProt Q14671 828-1176, C1007K;Q1011I)
# In short: as §1
# PUM1 PUF domain R5-RVM = PUM1 PUF domain R5-RVM (Homo sapiens, UniProt Q14671 828-1176, C1007R;R1008V;Q1011M)
# In short: as §1
# PUM1 PUF domain R4-VNG = PUM1 PUF domain R4-VNG (Homo sapiens, UniProt Q14671 828-1176, N971V;H972N;Q975G)
# In short: as §1
# PUM1 PUF domain R6-IWQ = biological target: T2, PUM1 PUF domain R6-IWQ (Homo sapiens, UniProt Q14671 828-1176, N1043I;Y1044W)
# T2 sequence: T1 sequence with T216I, H217W, R220Q
# In short: as §1
# PUM1 PUF domain R7-VRR = PUM1 PUF domain R7-VRR (Homo sapiens, UniProt Q14671 828-1176, S1079V;N1080R;E1083R)
# In short: as §1
sequence,measurement,setting,value
GGCUAGAACUAGUGGAUCCCCCGGCGCCCGGCGGCUCGAGCCCGGGUAAGUGUAAAUGGUCUGCAUGCCGCCGGGCGCCAUGCCUGCAGGUCGACUCUAGAAAACAUG,binding signal,PUM1 PUF domain R1-RSS,2.55 log2 enrichment (interaction score)
GGCUAGAACUAGUGGAUCCCCCGGCGCCCGGCGGCUCGAGCCCGGGUAAGUGUAAAUUGUCUGCAUGCCGCCGGGCGCCAUGCCUGCAGGUCGACUCUAGAAAACAUG,binding signal,PUM1 PUF domain R1-RSS,3.21 log2 enrichment (interaction score)
GGCUAGAACUAGUGGAUCCCCCGGCGCCCGGCGGCUCGAGCCCGGGUAAGUGUAAUUAGUCUGCAUGCCGCCGGGCGCCAUGCCUGCAGGUCGACUCUAGAAAACAUG,binding signal,PUM1 PUF domain R3-RPW,2.6 log2 enrichment (interaction score)
same,binding signal,PUM1 PUF domain R3-LRV,1.41 log2 enrichment (interaction score)
same,binding signal,PUM1 PUF domain R3-NPG,2.86 log2 enrichment (interaction score)
same,binding signal,PUM1 PUF domain R3-LFR,5 log2 enrichment (interaction score)
GGCUAGAACUAGUGGAUCCCCCGGCGCCCGGCGGCUCGAGCCCGGGUAAGUGUAAAAAGUCUGCAUGCCGCCGGGCGCCAUGCCUGCAGGUCGACUCUAGAAAACAUG,binding signal,PUM1 PUF domain R2-CWP,6.72 log2 enrichment (interaction score)
GGCUAGAACUAGUGGAUCCCCCGGCGCCCGGCGGCUCGAGCCCGGGUAAGCGUAAAUAGUCUGCAUGCCGCCGGGCGCCAUGCCUGCAGGUCGACUCUAGAAAACAUG,binding signal,PUM1 PUF domain R8-RHA,4.75 log2 enrichment (interaction score)
same,binding signal,PUM1 PUF domain R8-PWN,3.44 log2 enrichment (interaction score)
GGCUAGAACUAGUGGAUCCCCCGGCGCCCGGCGGCUCGAGCCCGGGUAAGUGUAAAUCGUCUGCAUGCCGCCGGGCGCCAUGCCUGCAGGUCGACUCUAGAAAACAUG,binding signal,PUM1 PUF domain R1-RSS,3.93 log2 enrichment (interaction score)
GGCUAGAACUAGUGGAUCCCCCGGCGCCCGGCGGCUCGAGCCCGGGUAAGUGUAAGUAGUCUGCAUGCCGCCGGGCGCCAUGCCUGCAGGUCGACUCUAGAAAACAUG,binding signal,PUM1 PUF domain R3-LRV,3.77 log2 enrichment (interaction score)
same,binding signal,PUM1 PUF domain R3-LFR,5.96 log2 enrichment (interaction score)
same,binding signal,PUM1 PUF domain R3-FRD,5.68 log2 enrichment (interaction score)
GGCUAGAACUAGUGGAUCCCCCGGCGCCCGGCGGCUCGAGCCCGGGUAAGUGUAAAUAGUCUGCAUGCCGCCGGGCGCCAUGCCUGCAGGUCGACUCUAGAAAACAUG,binding signal,PUM1 PUF domain R8-RHA,3.38 log2 enrichment (interaction score)
same,binding signal,PUM1 PUF domain R4-SRT,3.46 log2 enrichment (interaction score)
same,binding signal,PUM1 PUF domain R5-PFP,4.69 log2 enrichment (interaction score)
same,binding signal,PUM1 PUF domain R5-TRL,3.3 log2 enrichment (interaction score)
same,binding signal,PUM1 PUF domain R3-PYL,5.55 log2 enrichment (interaction score)
same,binding signal,PUM1 PUF domain R4-GMG,1.25 log2 enrichment (interaction score)
same,binding signal,PUM1 PUF domain R3-LFR,1.74 log2 enrichment (interaction score)
same,binding signal,PUM1 PUF domain R6-THR,3.12 log2 enrichment (interaction score)
GGCUAGAACUAGUGGAUCCCCCGGCGCCCGGCGGCUCGAGCCCGGGUAAGUGUUAAUAGUCUGCAUGCCGCCGGGCGCCAUGCCUGCAGGUCGACUCUAGAAAACAUG,binding signal,PUM1 PUF domain R5-TRL,2.18 log2 enrichment (interaction score)
GGCUAGAACUAGUGGAUCCCCCGGCGCCCGGCGGCUCGAGCCCGGGUAAGUGUCAAUAGUCUGCAUGCCGCCGGGCGCCAUGCCUGCAGGUCGACUCUAGAAAACAUG,binding signal,PUM1 PUF domain R5-KRI,4.51 log2 enrichment (interaction score)
same,binding signal,PUM1 PUF domain R5-RVM,2.54 log2 enrichment (interaction score)
GGCUAGAACUAGUGGAUCCCCCGGCGCCCGGCGGCUCGAGCCCGGGUAAGUGUAUAUAGUCUGCAUGCCGCCGGGCGCCAUGCCUGCAGGUCGACUCUAGAAAACAUG,binding signal,PUM1 PUF domain R4-SRT,2.14 log2 enrichment (interaction score)
same,binding signal,PUM1 PUF domain R4-GMG,2.85 log2 enrichment (interaction score)
same,binding signal,PUM1 PUF domain R4-VNG,2.54 log2 enrichment (interaction score)
GGCUAGAACUAGUGGAUCCCCCGGCGCCCGGCGGCUCGAGCCCGGGUAAGUGAAAAUAGUCUGCAUGCCGCCGGGCGCCAUGCCUGCAGGUCGACUCUAGAAAACAUG,binding signal,PUM1 PUF domain R6-IWQ,4.87 log2 enrichment (interaction score)
GGCUAGAACUAGUGGAUCCCCCGGCGCCCGGCGGCUCGAGCCCGGGUAAGUUUAAAUAGUCUGCAUGCCGCCGGGCGCCAUGCCUGCAGGUCGACUCUAGAAAACAUG,binding signal,PUM1 PUF domain R7-VRR,2.18 log2 enrichment (interaction score)
